Assay outcomes: PubChem BioAssay, National Center for Advancing Translational Sciences (NCATS)
In the library only some 0.69% were active in any assay of this set; here they are far more common.
FUS suppressor: suppressors of FUS proteinopathy in yeast | S. cerevisiae FUS-expressing, growth rescue, OD600, 24 h | Potency, µM (highest dose often 76.6 µM), hits mostly activators | actives 0.24% (n = 390,000);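 note: plate controls were DMSO vehicle for no effect and reference control for full effect; nearly all actives have a fitted effect of over 55% in size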
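Absorbance at 600 nm, taken 24hr after compound addition, measured rescue of FUS-yeast growth at 30C. Induction used 2% galactose with seeding at OD 0.005. Controls: CP55940 from 92uM final, DMSO only.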
GRP78 ERSR act: ER stress response induction in glioma. actives 0.02% (n = 420,000). AID 602332. U87-MG GRP78 promoter luciferase reporter, 16 h. Potency, µM, for inactives: top-dose activation, hits mostly activators; note: series mostly up to about 76 µM; % of control where 0% means no effect; nearly all actives have a fitted effect of over 35% in size
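Stably transfected U87-MG glioma cells carrying a GRP78-based luciferase sensor; 16 h compound incubation. Luminescence end-point read 10 min after Bright-Glo addition at room temperature.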
Vif-A3F inh: blocks the Vif interaction with APOBEC3F; AID 602313; HeLa A3F-eYFP + Vif (tagged APOBEC3F with the HIV-1 protein that degrades it), YFP fluorescence increase; actives 0.2% (n = 390,000); Potency, µM (titrated, usually from 46.1 µM), for the others: top-dose activity, negative = active; note: % of control where 0% means no effect; nearly all actives have a fitted effect of over 65% in size
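HeLa cells stably expressing Vif plus C-terminally eYFP-tagged A3F were seeded, incubated overnight at 37 deg C, dosed with compound, incubated overnight again at 37 deg C. Yellow fluorescence (Ex 488/Em 500-530) reported blocked Vif-mediated A3F-eYFP degradation.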
Abeta rescue: restores growth of yeast expressing A-beta42 peptide. yeast expressing A-beta42, growth rescue, OD600, 48 h; response scale: 0% DMSO, 100% iron-clioquinol control. Potency, µM (top dose mostly 46.1 µM), usual class: activators. actives 0.063% (n = 410,000); note: nearly all actives have a fitted effect of over 55% in size
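Yeast growth medium received pinned compounds, then yeast cells expressing toxic A-beta were added; plates incubated at 30 C for 48 hr. Growth read as absorbance at 600 nm, normalized to DMSO and equimolar FeCl3 plus clioquinol controls.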
Vif-A3G inh: inhibitors of Vif-APOBEC3G interaction; Q9HC16; HeLa A3G-eYFP + Vif (tagged APOBEC3G with the HIV-1 protein that degrades it), YFP fluorescence, overnight; Potency, µM (highest dose often 46.1 µM), for inactives: at the top dose activity, negative = active, most hits filed as inhibitors; actives 0.076% (n = 410,000); AID 602310; note: % is set by controls: 0 for no effect and ±100 for the full control effect; nearly all actives have a fitted effect of over 60% in size
Target sequence (Q9HC16 whole entry, looked up): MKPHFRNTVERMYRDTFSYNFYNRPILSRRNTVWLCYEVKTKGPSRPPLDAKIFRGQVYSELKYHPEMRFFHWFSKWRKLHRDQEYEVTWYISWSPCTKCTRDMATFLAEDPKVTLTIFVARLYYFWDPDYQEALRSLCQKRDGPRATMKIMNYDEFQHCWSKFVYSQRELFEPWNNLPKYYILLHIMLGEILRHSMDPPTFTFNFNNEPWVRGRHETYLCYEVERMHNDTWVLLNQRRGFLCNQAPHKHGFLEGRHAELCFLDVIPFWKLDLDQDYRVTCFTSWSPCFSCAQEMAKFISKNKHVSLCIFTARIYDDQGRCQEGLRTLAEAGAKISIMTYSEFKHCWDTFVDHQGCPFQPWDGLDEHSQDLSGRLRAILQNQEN
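Read-out is eYFP fluorescence (Ex 488/Em 500-530) from Vif-expressing HeLa A3G-eYFP cells; more signal means A3G escaped Vif-mediated degradation. Cells plated overnight, compound pinned in, incubated overnight at 37 deg C.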
PINK1 modulator: modulators of PINK1 expression; actives 0.2% (n = 410,000); AID 624263; Potency, µM (doses to about 76.6 µM), inactives show at the highest dose activation (PINK1 increase), actives largely listed as activators; PINK1 immunofluorescence, high-content cytometry, 24 h; active = well fitted activation curve with a large enough effect; inconclusive = small, poorly fitted or top-dose-only effect; cell line not stated here; note: % of control where 0% means no effect; nearly all actives have a fitted effect of over 65% in size
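Stable cell line, 250 cells/well, 12 h attachment; compounds pinned at 5 concentrations, 24 h; CCCP control. Fixed with nuclear dye, primary antibodies 12 h at 10 degrees C, secondary plus cell stain; laser-scanning cytometer read.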
* = called active by the depositor; i = inactive; ? = inconclusive; · = no result shown; [ ] = remark or other dose. Unless noted, calls come from the whole dose curve; as a rule, active = well fitted curve in the direction sought with a large enough effect; inconclusive = small, poorly fitted or top-dose-only effect, or another doubt; inactive = no such curve, though single readings can be large; an effect the other way counts as inactive or inconclusive. Potency is the fitted concentration of half-maximal effect.

SMILES	FUS suppressor	GRP78 ERSR act	Vif-A3F inh	Abeta rescue	Vif-A3G inh	PINK1 modulator
CCC(=O)NCc1nc(-c2cccc(NC(=O)c3ccc(C)s3)c2)oc1C	·	-2.3%	·	·	·	0.9%
Cc1ccc(S(=O)(=O)c2cc3ccccc3oc2=Nc2ccc3c(c2)OCCO3)cc1	·	-6.5%	-1.5%	i	0.6%	0.7%
CCc1ccc(C(=O)NC(=S)Nc2ccc(N3CCOCC3)cc2)cc1	i	-4.0%	10µM*	?	1.4%	8.8%
c1cc(N2CCCC2)ccc1C(c1nnnn1C1CCCCC1)N1CCOCC1 (stereo not given)	39.8µM*	-1.2%	1.7%	i	-6.7%	-0.4%[38.3 µM]
O=C(Cn1nc(-c2ccccc2)c2c(c1=O)CCCC2)Nc1ccc(F)c(Cl)c1	10µM*	-1.7%	10.0%	i	6.2%	-0.4%
Cc1c(C)c2c(c(C)c1OC(=O)CCC(=O)OCCO)CC[C@](C)(CCC[C@H](C)CCC[C@H](C)CCCC(C)C)O2	·	-0.9%	·	·	·	·
CCN(CC)c1ncnc2c1ncn2[C@H]1CN(Cc2ccc(-c3ccccc3)cc2)C[C@@H](CO)O1	28.2µM*	-3.6%	·	i	-9.8%	10.1%
COc1ccc(CN2CCOc3ccc(CN4CCC(O)(c5cccnc5)CC4)cc3C2)c(C)c1C	·	-5.6%	·	·	·	-0.3%
CC(NC(=S)Nc1ccc(S(=O)(=O)N2CCOCC2)cc1)C1CC2CCC1C2 (stereo not given)	?	1.5%	10.2%	i	-0.2%	39.8µM*
S=c1nc(-c2cc(Cl)ccc2Cl)[nH][nH]1	i	-0.8%	-7.4%	17.8µM*	0.4%	-1.1%
O=C1CN(C(=O)c2ccc(S(=O)(=O)N3CCCC3)cc2)C(c2ccc(F)cc2)c2cc(Br)ccc2N1 (stereo not given)	?	-0.1%	4.2%	i	-6.5%	1.3%
Cc1[nH]nc2ncc(C(=O)c3ccccc3O)cc12	12.6µM*	-0.1%	-4.0%	i	4.9%	-1.0%
Cc1cnc(C)c(-c2cccc3c2OC(CNC(=O)CN2C(=O)c4ccccc4C2=O)C3)n1 (stereo not given)	·	-2.7%	·	·	·	-0.9%
COc1cc(/C=C2\SC(=S)N(NC(=O)c3ccc(O)c(OC)c3)C2=O)ccc1O	i	2.6%	10µM*	i	-18.6%	2.4%
CCCCn1c(SCC(=O)Nc2cc(NC(=O)c3ccco3)ccc2C)nc2ccccc2c1=O	31.6µM*	-7.9%	?	i	?	9.3%[38.3 µM]
COc1ccc(/C=C/C(=O)N2CCc3c(cnc(C)c3CNC(=O)c3ccsc3)C2)cc1OC	·	-4.7%	·	·	·	-0.8%
Cc1cccc(NC(=O)/C(=C\c2ccco2)NC(=O)c2cccs2)c1	i	-4.1%	·	i	-4.5%	-0.8%
CCOc1cc(C(c2c(C)[nH][nH]c2=O)c2c(C)[nH][nH]c2=O)ccc1OCc1ccc([N+](=O)[O-])cc1	?	?	2.5%	?	-8.7%	-4.6%
COc1ccccc1C(=O)COC(=O)c1cc(S(=O)(=O)N2CCCCC2)ccc1N1CCOCC1	i	-0.9%	?	?	2.5%	6.2%
CC(Cc1cccs1)NC(=S)Nc1ccccc1 (stereo not given)	i	1.5%	?	11.2µM*	0.4%	1.8%
CCC1CN(CCNC(=O)c2ccc(N3CCOCC3)cc2)Cc2cc(OC)ccc2O1 (stereo not given)	·	0.8%	·	·	·	1.1%
CCC(=O)N[C@@H]1c2ccccc2C2(CCN(Cc3cnc(N(C)C)s3)CC2)[C@H]1OC	·	-1.2%	·	·	·	-1.3%
CNC(=O)[C@@H]1C[C@H](Sc2nc3ccccc3[nH]2)CN1Cc1ccccc1C(F)(F)F	·	-2.5%	·	·	·	0.7%
CCc1nc2c(OCCC3CCCCC3)cccn2c1N(C)C(=O)c1ccncc1	i	-0.4%	·	i	-2.8%	1.6%
COc1cc(=O)n2c(c1C(=O)NC(C)c1ccco1)CCN(C(=O)c1ccnc(Cl)c1)CC2 (stereo not given)	·	-3.3%	·	·	·	1.0%
SMILES	FUS suppressor	GRP78 ERSR act	Vif-A3F inh	Abeta rescue	Vif-A3G inh	PINK1 modulator
CCCCCCn1c(-c2cccs2)n[nH]c1=S	i	-2.5%	?	6.31µM*	1.9%	1.5%
O=C(c1ccc2c(c1)N(Cc1ccc(F)cc1)C(=O)c1ccccc1S2(=O)=O)N1CCCC1	i	-1.8%	-0.2%	i	-1.4%	1.0%
O=S(=O)(c1ccc(NC(=S)NC23CC4CC(CC(C4)C2)C3)cc1)N1CCCCC1	i	-5.3%	6.5%	i	4.0%	17.8µM*
CC(C)C[C@@H](NC(=O)[C@@H](COC(C)(C)C)NC(=O)[C@H](Cc1ccc(O)cc1)NC(=O)[C@@H](CO)NC(=O)[C@@H](Cc1c[nH]c2ccccc12)NC(=O)[C@@H](Cc1cnc[nH]1)NC(=O)[C@@H]1CCC(=O)N1)C(=O)N[C@H](CCCN=C(N)N)C(=O)N1CCC[C@H]1C(=O)NNC(N)=O	·	-3.5%	·	·	·	·
CCNC(=O)c1sc2ncnc(NCCCN3CCOCC3)c2c1C	·	-4.4%	·	·	·	-0.5%
Cc1occc1C(=O)Nc1cccc(-c2nc(CNC(=O)c3cccc(C#CC(C)(C)O)c3)c(C)o2)c1	·	-5.3%	·	·	·	2.6%
COC(=O)[C@]12CCCCC=C1N(CCc1ccc(OC)c(OC)c1)C(=O)[C@H](CC(=O)NCCCCc1ccccc1)C2	8.91µM*	·	·	i	·	·
O=C(NCCc1ccccn1)C1CC12CCN(C(=O)c1ccccc1Cl)CC2 (stereo not given)	·	-5.5%	·	·	·	0.2%
CCOc1cc(C(c2c(C)[nH][nH]c2=O)c2c(C)[nH][nH]c2=O)ccc1OC(=O)c1cccc([N+](=O)[O-])c1	35.5µM*	-2.0%	-11.2%	i	2.0%	1.6%[38.3 µM]
COC(=O)C1CN(Cc2ccccc2)CCS(=O)(=O)N1Cc1cn(Cc2ccccc2Br)nn1 (stereo not given)	14.1µM*	·	·	·	·	·
CNC(=O)[C@@H]1C[C@H](NC2CCCCCCC2)CN1Cc1cccc(OC)c1OC	·	-3.5%	·	·	·	1.1%
COc1ccc(NC(=O)N(C)C[C@H]2Oc3c(NC(=O)Nc4ccc(C(F)(F)F)cc4)cccc3C(=O)N([C@H](C)CO)C[C@@H]2C)cc1	25.1µM*	-6.1%	4.1%	i	?	-2.2%
O=C(CSC1=NNC(c2ccccn2)S1)Nc1cccc(Cl)c1 (stereo not given)	i	1.5%	?	15.8µM*	-4.2%	10.6%
C[C@@H]1CN(Cc2ccc3c(c2)CN(Cc2cccc4cccnc24)CCO3)C[C@H](C)O1	·	-3.9%	·	·	·	1.0%
COc1ccc(-c2nc(CSCC(=O)N3CCN(c4cccc(C)c4C)CC3)c(C)o2)cc1OC	25.1µM*	-5.7%	0.4%	i	3.1%	0.8%
O=C(Cn1c(O)c(N=NC(=O)c2ccncc2)c2ccccc21)Nc1ccccc1	i	-6.7%	-8.9%	i	-3.3%	6.0%
Cc1ccc(S(=O)(=O)c2nnn3c2nc(N2CCC(C(N)=O)CC2)c2cc(Cl)ccc23)cc1C	25.1µM*	0.8%	-8.8%	i	-11.5%	-0.6%
Cc1ccc(NC(=S)NNC(=O)C2CC2c2ccc(C)cc2)cc1 (stereo not given)	28.2µM*	-0.7%	-0.6%	?	6.1%	-2.5%[38.3 µM]
